Laboratory results taken from the supplement of paper PMC6555819.

Each sequence was assayed on VDR:RXRa (NR concentration 270 nM, RXRa partner concentration 90 nM) (assay: PBM binding z-score (relative to random genomic background probes); higher = stronger binding; sequences stand for … in GC…GCGATTGACAGCGTAGAATGAAGG).
Method: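 Protein-binding microarray (Agilent 4x180K custom design, double-stranded 60-nt probes: 5' GC cap, 34-nt variable region, 24-nt constant primer region; full probe sequence given). Purified or IVT nuclear receptor:RXRα heterodimers (3:1 NR:RXRα, mostly 270:90 nM) or homodimers were incubated for 1 h in PBS with 2% milk and no ligand, then detected with Alexa488 antibodies. Fluorescence from o1-orientation probes (~5 replicates averaged) was converted to z-scores against 500 random hg19 background probes. Variable regions are seed direct-repeat (DR0–DR5) sites, all their single-nucleotide variants and half-site ablations.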

Row | Sequence | PBM binding z-score
1 | CGAACTAGGACATCCAGGACAGTGAATACATTGA | -0.0982
2 | ATATGTAGGTTAGGATCATTCAGAAAGTAGGGAA | 0.744
3 | TCTGCTTGGTCAACGATGGTCAGCTAATCTGCTA | -0.63
4 | CGAACTACGTCACCAGGACAGTGAAGAGGTTGGA | -0.211
5 | ATGTGTAGGTTACATCCGGGTCATTCAGGCTATG | 4.22
6 | CAAACTAGGTCACCGGAAAGTCAAAGTCCGCATG | 2.61
7 | TCGAGTAGGTTACGGGGGCATTGAGGGATGAAGA | 3.66
8 | CATACCGGGTCAGCTAGGCCAGAGTAGGGACGGC | 2.57
9 | TGTCAAAGCTCAAAGGTAACGTAAGTATCCACAC | 0.171
10 | CGAACTAGGTCAAAAGACAGTGAAAGGCGACGTA | 0.721
11 | AATACAGGGTCACTAGGTCAGAGTAGGTACGAAT | 5.25
12 | CGATCTAGGTCAAAGGACAGTGAAAGGCGACGTA | 1.15
13 | CCTAGCAGGCCAGGTTCACTCAAGCATTTCGCTT | 2.09
14 | CGAACTAGGTCCTTGACAGGACAGTGAATAGTAA | -0.351
15 | TCGAGTAGGTTACGGGGGAATTCAGGGATGAAGA | 1.25
16 | CCAGACAGGTGAAAGGTAACTCCGTCTGGTACGC | 0.557
17 | ATATGTAGGTTAGCTGGGGTCATTCCGACTAGGC | 6.1
18 | AGAATGAGGTTACCAGAGATCAGGGAAACGCTTG | 1.72
19 | ATATGTAGGTTAAGGGTCATGCAGGTTGGTTCGC | 5.46
20 | CGTCCAAGGTCAGAGAGGTCAGTGTATGCCGAGT | 7.31

Row | Sequence | PBM binding z-score
21 | CTATGTAGGTTCAGGGGGTCATTCAGTTTGAAAG | 6.91
22 | ATATGTAGGCTAGGGTCATTCAGAAAGTAGGGAA | 3.8
23 | CAAACTAGGTCAAAGGTCAAAGACGAGCCAACCA | 6.69
24 | CGTCTAAGTTCAAGGTAACGTAACAGAAAGCAGC | 3.43
25 | GCTAGTTGGTCAGTAAATGGTCACACACCGGTCG | -0.166
26 | ATCCAAAGGTCGAGGTGAGTATAGAGAAAGGGAA | 3.05
27 | CGTCCAAGGTCATAGGAGGTCACTGAAGACAGAT | 7.05
28 | CAAACTAGGTCACGAAAGGGCAAAGTCGAATGAC | 5.28
29 | ATATGTAGGTTAGGGTCTTTCAGAAAGTAGGGAA | 0.666
30 | AAAATGAGGTTAAGATCAGGGAAACAGAATACAT | 1.35
31 | CCGTACGGGTCAAGGTTATAGCACGGGTGGTACG | 3.43
32 | TCTAGTTGGTCACGGAGGTCACACGCGACGGGTA | 5.87
33 | ATATGTAGGTTAGGGTCATTCTGAAAGTAGGGAA | 4.44
34 | CGAACTAGGTCCAAGGACAGTGAAAGGCGACGTA | -0.332
35 | ATATGTAGGTTAGGGTCATTCATAAAGTAGGGAA | 4.67
36 | ATATGTAGGTTAGCGTCATTCAGAAAGTAGGGAA | 0.0435
37 | TATACAGGGTCAAAGGGCAGAGTACGAATGTCGA | 5.43
38 | CCGAGTAGGTTACGAGGGGGCATTTAGTGCGAAT | 4.94
39 | CTATGTAGGTTAAGCGGGTCATTCAGTTTGAAAG | 5.74
40 | TCTAGCTGGTCACGGAGGTCACACACGACGGGTA | 6.05
